This is a sample that favours compounds with a hit; in the whole collection about 22% have one here.
CHX counter – counter-screen for Shiga toxin inhibitors: cycloheximide protein synthesis inhibition; cell reporter, cycloheximide protein synthesis inhibition counterscreen; max response, %; 300,000 tested, 12% active; in the data active = max response mostly above about 13%, no sharp cut-off; inactive = mostly below about 14%; note: read at 38.3 µM for the half of the compounds with a filed dose; 0% is about no effect
Pf growth 96h – inhibits malaria parasite growth, 96 h | P. falciparum luciferase reporter growth, 96 h | Potency, µM (highest dose often 28.7 µM), inactives show at the highest dose activity change, negative = inhibition, hits mostly inhibitors | 320,000 tested, 6.9% active | AID 504834; note: potency is the fitted concentration of half-maximal effect; % is set by controls: 0 for no effect and ±100 for the full control effect
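Delayed-death screen, second-generation endpoint: infected erythrocytes, 2% hematocrit, 0.05% parasitemia final; 96 hours at 37 C, 5% CO2; luciferase detection reagent; luminescence decrease equals reduced growth.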
Pf growth 48h – inhibits P. falciparum growth in the first generation, 48 h | P. falciparum luciferase growth in erythrocytes, 48 h | Potency, µM (series often up to 28.7 µM), inactives show at the top dose activity change, negative = inhibition, hits mostly inhibitors | 310,000 tested, 5.9% active; note: potency is the fitted concentration of half-maximal effect; % is set by controls: 0 for no effect and ±100 for the full control effect
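In quantitative HTS format, infected erythrocytes bearing luciferase-reporter parasites were treated for a single generation at 37 C. Luminescence after adding detection reagent served as the growth measure.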
LmPK inh – blocks Leishmania mexicana pyruvate kinase activity; Q27686; purified LmPK, Kinase-Glo ATP luminescence, 1 h; Potency, µM (series often up to 57.5 µM), for the others: at the highest dose activity change, negative = inhibition, usual class: inhibitors; 290,000 tested, 0.37% active; note: potency is the fitted concentration of half-maximal effect; % is set by controls: 0 for no effect and ±100 for the full control effect
Target sequence (Q27686 whole entry, looked up): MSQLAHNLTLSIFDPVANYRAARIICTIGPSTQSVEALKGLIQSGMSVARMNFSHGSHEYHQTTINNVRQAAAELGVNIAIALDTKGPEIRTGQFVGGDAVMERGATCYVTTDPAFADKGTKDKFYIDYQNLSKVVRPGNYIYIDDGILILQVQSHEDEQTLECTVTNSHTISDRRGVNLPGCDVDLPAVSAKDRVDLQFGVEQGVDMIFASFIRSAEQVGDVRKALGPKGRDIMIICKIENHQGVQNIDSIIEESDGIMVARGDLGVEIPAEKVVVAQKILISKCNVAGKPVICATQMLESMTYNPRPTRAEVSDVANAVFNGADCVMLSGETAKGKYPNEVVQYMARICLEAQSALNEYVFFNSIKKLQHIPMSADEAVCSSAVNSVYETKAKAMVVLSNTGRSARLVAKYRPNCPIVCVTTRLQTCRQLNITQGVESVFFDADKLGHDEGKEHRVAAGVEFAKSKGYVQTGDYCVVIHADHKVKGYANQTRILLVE
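Kinase-Glo luminescence read after 1 h RT reaction of 0.1 nM LmPK with 0.5 mM PEP and 0.1 mM ADP. Activity scaled between uninhibited and enzyme-free controls.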
Shiga inhibitor – blocks Shiga toxin action in Vero cells. 290,000 tested, 9.2% active. inhibition, % at 38.7 µM. Vero cells, Shiga toxin protein synthesis inhibition reporter; in the data active = inhibition mostly above about 28%, no sharp cut-off; inactive = mostly below about 43%; note: 0% is about no effect
An asterisk follows results filed as active; [ ] = another dose, or the depositor's remark. Unless noted, calls come from the whole dose curve; as a rule, active = well fitted inhibition curve with a large enough effect; inconclusive = small, poorly fitted or top-dose-only effect, or another doubt; inactive = no such curve, though single readings can be large or run the other way.

`O=C(CSc1ccccc1)NCc1ccccc1` gave CHX counter 18*, Pf growth 96h inconclusive, Pf growth 48h 83% and LmPK inh -1%.
`COc1ccc(OC)c(NC(=O)CSc2nc3ccccc3c(=O)n2CCNC(C)=O)c1` gave CHX counter -1, Pf growth 96h -7%, Pf growth 48h inconclusive, LmPK inh 2% and Shiga inhibitor -1.
`CCOc1ccc(NC(=O)CN2C(=O)COc3ccc(S(=O)(=O)N4CCCCC4)cc32)cc1` gave CHX counter 12, Pf growth 96h 0%, Pf growth 48h inconclusive, LmPK inh -1% and Shiga inhibitor -4.
Screening C/C(CC(=O)NCc1ccc(F)cc1)=N\NC(N)=S returned CHX counter -1, Pf growth 96h 19%, Pf growth 48h inconclusive, LmPK inh -1% and Shiga inhibitor -8.
Screening Clc1ccc(Cn2nnc(-c3ccccc3)n2)cc1 returned CHX counter 28*, Pf growth 96h -25%, Pf growth 48h 16%, LmPK inh 1% and Shiga inhibitor 57*.
Screening CC(=O)Nc1ccc(-c2csc(Nc3cc(C)ccn3)n2)cc1 returned CHX counter 49*, Pf growth 96h -28%, Pf growth 48h 227%, LmPK inh 9% and Shiga inhibitor 78*.
For CCOc1ccc(-c2cn(-c3ccccc3OC)c(=S)[nH]2)cc1 the results were CHX counter 18*, Pf growth 96h 21%, Pf growth 48h inconclusive, LmPK inh 4% and Shiga inhibitor 52*.
For CC1CC(C)CN(CCCNC(=O)Cn2ncc3c(=O)oc4ccccc4c32)C1 (stereo not given) the results were CHX counter -10, Pf growth 96h inconclusive, LmPK inh 7% and Shiga inhibitor -17.
COc1ccc(C2=CC(=O)OC3(CCCCC3)O2)cc1 was read as CHX counter 6, Pf growth 96h inconclusive, Pf growth 48h 4.1µM*, LmPK inh 0% and Shiga inhibitor 18.
For CCn1c(SCC(=O)NC2CCCc3ccccc32)nnc1-c1cccs1 (stereo not given) the results were CHX counter -2, Pf growth 96h inconclusive, Pf growth 48h -14%, LmPK inh 1% and Shiga inhibitor -28.
For CCOc1ccc(NS(=O)(=O)c2ccc3[nH]cc(C(=O)NCCOC)c(=O)c3c2)cc1 the results were CHX counter 22, Pf growth 96h inconclusive, Pf growth 48h 249%, LmPK inh 2% and Shiga inhibitor 92.
`CCN(CC)CCN1C(=O)c2oc3ccccc3c(=O)c2C1c1ccccc1` (stereo not given) gave CHX counter 35*, Pf growth 96h inconclusive, Pf growth 48h inconclusive, LmPK inh -5% and Shiga inhibitor 35.
C=CCSc1cc(C)nc2c(-c3ccccc3)cnn12 was read as CHX counter 63*, Pf growth 96h -46%, Pf growth 48h 286%, LmPK inh 3% and Shiga inhibitor 80*.
`N/C(=N\OC(=O)c1cccs1)c1cccc([N+](=O)[O-])c1` gave CHX counter 36*, Pf growth 96h 130%, Pf growth 48h 219%, LmPK inh -10% and Shiga inhibitor 85*.
Clc1ccc(Nc2ccc(NCc3ccccc3)nn2)cc1 was read as CHX counter 34*, Pf growth 96h 1.9µM*, Pf growth 48h 4.7µM*, LmPK inh 2% and Shiga inhibitor 60*.
Screening Cc1ccc(C)c(Cn2c(CN(C)Cc3ccccc3)nc3c2c(=O)n(C)c(=O)n3C)c1 returned CHX counter -2, Pf growth 96h 13µM*, LmPK inh 8% and Shiga inhibitor 2.
`O=C(Cc1ccc(Cl)cc1Cl)OCC(=O)c1ccc[nH]1` gave CHX counter 13, Pf growth 96h 31%, LmPK inh 3% and Shiga inhibitor 59.
CCC(C)Nc1cc(C)c(C#N)c2nc3ccccc3n12 (stereo not given) was read as CHX counter -7, Pf growth 96h -1%, Pf growth 48h -6%[0.00184 µM], LmPK inh inconclusive and Shiga inhibitor -2.
Screening CCCn1c(C)cc(C(=O)Cn2nnc3ccccc3c2=O)c1C returned CHX counter 35*, Pf growth 96h inactive, Pf growth 48h 423%, LmPK inh 3% and Shiga inhibitor 82*.
For COc1ccc2oc(C(=O)OCC(=O)NCc3ccc(OC)c(OC)c3)c(C)c2c1 the results were Pf growth 96h 1% and Pf growth 48h 1%.
`COc1ccc(CNc2nc3ccccc3n2C)c(O)c1` gave CHX counter 39*, Pf growth 96h -7%, Pf growth 48h 0%, LmPK inh -13% and Shiga inhibitor 69*.
For Cn1c(=O)c2[nH]c(-c3ccccc3)c(O)c2n(C)c1=O the results were CHX counter -1, Pf growth 96h 0%, Pf growth 48h -15%, LmPK inh -4% and Shiga inhibitor -2.
Screening COc1ccc(-c2cccc(C(=O)Nc3ccccc3C)c2)cc1 returned CHX counter 1, Pf growth 96h 9.3µM*, Pf growth 48h 4%, LmPK inh -3% and Shiga inhibitor -9.
`CCCNc1nc(N)nc(-c2cc(Cl)ccc2OC)n1` gave CHX counter 8, Pf growth 96h 5%[5.75 µM], Pf growth 48h 0%, LmPK inh -3% and Shiga inhibitor -7.
Screening CCCCCc1ccc(OCCCC[n+]2cccc(C)c2)c(CCCCC)c1 returned CHX counter -3, Pf growth 96h -19%, Pf growth 48h -9%, LmPK inh 0% and Shiga inhibitor -9.
Screening CCCc1cc(C(=O)N2CCCC(C(=O)c3cc(C)c(OC)c(C)c3)C2)n(C)n1 (stereo not given) returned CHX counter 0, Pf growth 96h 5%, Pf growth 48h inconclusive, LmPK inh -6% and Shiga inhibitor -13.
Screening Cc1ccc2c(c1)CCCN2C(=O)c1cc2ccccc2oc1=O returned CHX counter 5, Pf growth 96h inconclusive, LmPK inh 5% and Shiga inhibitor -4.
Screening O=C(NCc1ccccn1)c1cc(-c2ccc(Cl)cc2)nc2ccccc12 returned CHX counter 10, Pf growth 96h inconclusive, Pf growth 48h inconclusive, LmPK inh 0% and Shiga inhibitor 33*.
Screening COc1ccc(-c2nc(CS(=O)(=O)CC(=O)NCCCN3CCN(C)CC3)c(C)o2)cc1 returned CHX counter 4, Pf growth 96h 67%, Pf growth 48h -7%, LmPK inh -4% and Shiga inhibitor -8.
Screening CCN(CC)c1nc2ccccc2nc1-n1nc(C)cc1C returned CHX counter -4, Pf growth 48h inconclusive, LmPK inh -9% and Shiga inhibitor -5.
